{
  "source": "PubChem BioAssay",
  "data": [
    {"experiment": "basal MM1S mitochondrial membrane potential changes, profiling panel, cell-based, JC-1 fluorescence, 24 h, 100 nL compound (AID 1170); further: test concentration not given here", "conditions": "higher = more signal", "values": [
      {"compound": "CC(C)(C)OC(=O)CC[C@]1(C(=O)N2CCCCC2)COC(c2ccc(OCCCO)cc2)=N1", "z-score": -0.978},
      {"compound": "O=C1[C@@]23C=C(Br)[C@H](C[C@@H]2COC3)[C@@]12CO2", "z-score": -0.809},
      {"compound": "O=C1C[C@@](C(=O)NCc2ccccc2)(c2ccc([N+](=O)[O-])cc2)[C@@H](c2ccc(CO)cc2I)N1CC12CC3CC(CC(C3)C1)C2", "z-score": -0.91},
      {"compound": "O=C1C[C@@](C(=O)NCC(F)(F)F)(c2ccc([N+](=O)[O-])cc2)[C@@H](c2ccc(CO)cc2)N1CC12CC3CC(CC(C3)C1)C2", "z-score": -0.0442},
      {"compound": "CN1C(=O)C2C=CC(C(O)c3ccc(I)cc3)N(Nc3ccccc3)C2C1=O", "note": "(stereo not given)", "z-score": 0.0807},
      {"compound": "COc1cc(C(O)C2C=CC3C(=O)N(Cc4ccccc4)C(=O)C3N2n2cnnc2)cc(OC)c1OC", "note": "(stereo not given)", "z-score": 0.588},
      {"compound": "C=C(COC)/C(=C/C[C@@H](OC(=O)c1ccncc1)c1ccccc1OCCO)c1cc(C(=O)OC)ccc1OC", "z-score": -1.9},
      {"compound": "CC(C)C[C@@H]1NC(=O)[C@@]23C(=O)N[C@@H](Cc4ccccc4)C2[C@H](C)[C@@]2(C)O[C@H]2C3/C=C/C/C=C\\CNC(=O)[C@@H](C)NC1=O", "note": "(stereo not given in full)", "z-score": -0.342},
      {"compound": "CCCNC(=O)[C@@]1(Sc2ccc(C)cc2)CC(=O)N(C(C)C)[C@@H]1c1ccc(CO)cc1I", "z-score": -1.02},
      {"compound": "CN1C(=O)C2C(C1=O)C1C=C(CCCO)C2C(c2cccs2)N1Cc1cc2c(cc1Br)OCO2", "note": "(stereo not given)", "z-score": 0.872},
      {"compound": "C=C(CCCC)/C(=C/C[C@H](OC(C)=O)c1ccc(OCCO)cc1)c1cc(C(=O)OC)ccc1OC", "z-score": -0.957},
      {"compound": "COC(=O)[C@@]1(Cc2ccc(OC)cc2)[C@H]2c3cc(C(=O)N4CCCC4)n(Cc4ccc(OC(F)(F)F)cc4)c3C[C@H]2CN1C(=O)c1ccccc1", "z-score": -1.58},
      {"compound": "CS(=O)(=O)CCOC(=O)C1=CC(CCCO)=CC(C2CC2)N(Cc2cccc(OC(F)(F)F)c2)C=C1C(=O)OCCS(C)(=O)=O", "note": "(stereo not given)", "z-score": -0.0798},
      {"compound": "COC(=O)C1=CC(CCCO)=CC(C)N(Cc2cccc(OC(F)(F)F)c2)C=C1C(=O)OC", "note": "(stereo not given)", "z-score": -0.645},
      {"compound": "[N-]=[N+]=NCc1ccccc1[C@@H]1OC(c2ccc(OCCCO)cc2)=N[C@]1(Cc1ccccc1)C(=O)NCCN1CCOCC1", "z-score": 0.424},
      {"compound": "CC(C)C(=C=CC[C@@H](O)c1cccc(OCCO)c1)C[C@@H](O)c1ccccn1", "z-score": -0.753},
      {"compound": "O=C(NCC(O)CO)[C@@]1(CCS(=O)(=O)c2ccccc2)COC(c2ccc(OCCCO)cc2)=N1", "note": "(stereo not given in full)", "z-score": -0.815},
      {"compound": "CCOC(=O)C1=C[C@@H](c2ccccc2)N(S(=O)(=O)c2ccc(C)cc2)[C@H]1c1ccccc1", "z-score": -0.0131},
      {"compound": "CC(C)OC(=O)CC(=O)CC(O)c1ccc([N+](=O)[O-])cc1", "note": "(stereo not given)", "z-score": -0.359},
      {"compound": "COC(=O)C1N=C(c2ccc(OCCCO)cc2)N(c2ccccc2)O1", "note": "(stereo not given)", "z-score": 0.042},
      {"compound": "NC(=O)NCC#Cc1ccc2c(c1)[C@]1(C(=O)N2)[C@H](C(=O)N2CCN(c3ncccn3)CC2)[C@H]2C(=O)O[C@H](c3ccccc3)[C@H](c3ccccc3)N2[C@@H]1c1ccc(OCCO)cc1", "z-score": -0.445},
      {"compound": "[N-]=[N+]=Nc1ccccc1C[C@]1(C(=O)O)N=C(c2ccc(OCCCO)cc2)O[C@H]1c1ccccc1", "z-score": -0.547},
      {"compound": "C=C(/C(=C/C[C@@H](OC(C)=O)c1ccc(OCCO)cc1)c1cc(C(=O)OC)ccc1OC)C(C)C", "z-score": -0.8},
      {"compound": "COc1ccc(NC(=O)O[C@H]2[C@@H]3OC(=O)[C@H](Cc4cccc(Br)c4)C/C=C/C[C@@H](Cc4cccc(Br)c4)C(=O)O[C@H]3[C@@H](OC)O[C@@H]2CO)cc1", "z-score": 0.329},
      {"compound": "[N-]=[N+]=NCc1ccccc1[C@H]1OC(c2ccc(OCCCO)cc2)=N[C@@]1(CCS(=O)(=O)c1ccccc1)C(=O)NCc1ccccc1", "z-score": -0.531},
      {"compound": "COc1cc(NN2C(C(O)C3CCCCC3)C=CC3C(=O)N(C)C(=O)C32)cc(OC)c1OC", "note": "(stereo not given)", "z-score": 0.144},
      {"compound": "O=C1[C@@H]2[C@@H](CC(COc3ccccc3)=C3[C@@H](CCc4ccccc4)OB(O)C[C@@H]32)C(=O)N1Cc1ccccc1", "z-score": 0.253},
      {"compound": "O=C1OCCC=C[C@H]2OC34C=CCN(c5ccc(Cl)cc5)C(=O)[C@H]3N(CCCCCCO)C(=O)[C@@H]4C12", "note": "(stereo not given in full)", "z-score": 1.34},
      {"compound": "CCOC(=O)C[C@H]1[C@H](OC(=O)c2ccccc2-c2ccccc2)[C@@H](NC(=O)c2ccc3ccccc3n2)c2cc(OCCCO)ccc2N1C(=O)c1ccccc1", "z-score": 0.625},
      {"compound": "COC(=O)[C@@]1(Cc2ccc(OC)cc2)[C@H]2c3cc(C(=O)N4CCCC4)n(Cc4ccc(S(C)(=O)=O)cc4)c3C[C@H]2CN1C(=O)c1ccccc1", "z-score": -1.15},
      {"compound": "C=C[C@@H](C)[C@@H](OC(=O)Nc1ccc(SC)cc1)c1ccc(OCCO)cc1", "z-score": -0.434},
      {"compound": "NCCCCCNC(=O)[C@@H]1C[C@@H]2C(=O)N3CCC[C@H]3C(=O)N2[C@@H]1c1ccc(O)cc1", "z-score": 0.73},
      {"compound": "O=C1OCCC/C=C\\[C@H]2OC34C=CCN(c5ccc6ccccc6c5)C(=O)[C@H]3N(CCCO)C(=O)[C@@H]4C12", "note": "(stereo not given in full)", "z-score": 1.37},
      {"compound": "CC(=O)NCCCC[C@@H]1NC(=O)[C@@H]2C[C@H](C(=O)NCCCCCCN)[C@H](c3cccc(OCCO)c3)N2C1=O", "z-score": 0.0193},
      {"compound": "COCCOC(=O)N1C(=O)[C@@]2(c3cc(C#CCNC(N)=O)ccc31)[C@H](c1ccc(OCCO)cc1)N1[C@H](c3ccccc3)[C@H](c3ccccc3)OC(=O)[C@H]1[C@@H]2C(N)=O", "z-score": -0.604}
    ]}
  ]
}
